Measurements reported in PubChem BioAssay (NCI).
The panel holds about 83,000 compounds, 20% with a hit somewhere; the sample as a whole holds those more often.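 Growth was measured after 48 h exposure to one concentration of compound in 96-well plates. Values under 10 count as active.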 Unmarked numbers belong to inactive results. Activity calls are given as the source filed them.

How the values were obtained:
Assay in all cases: NCI-60 one-dose screen, 48 h (100 = growth as untreated, 0 = no growth, -100 = all killed)
Details in all cases: 10 µM unless noted
NCI-H23 lung = system: NCI-H23 lung
NCI-H226 lung = system: NCI-H226 lung
NCI-H322M lung = system: NCI-H322M lung
HOP-62 NSCLC = system: HOP-62 NSCLC
NCI-H460 lung = system: NCI-H460 lung
HOP-92 NSCLC = system: HOP-92 NSCLC
NCI-H522 lung = system: NCI-H522 lung
A549/ATCC NSCLC = system: A549/ATCC NSCLC
786-0 renal = system: 786-0 renal
COLO 205 colon = system: COLO 205 colon
DU-145 prostate = system: DU-145 prostate
K-562 leukemia = system: K-562 leukemia
MALME-3M melanoma = system: MALME-3M melanoma
MDA-MB-231 breast = system: MDA-MB-231 breast
RXF 393 renal = system: RXF 393 renal
SF-268 CNS = system: SF-268 CNS
SF-295 CNS = system: SF-295 CNS
SF-539 CNS = system: SF-539 CNS
UACC-257 melanoma = system: UACC-257 melanoma
M14 melanoma = system: M14 melanoma

| Compound | growth (NCI-H23 lung) | growth (NCI-H226 lung) | growth (NCI-H322M lung) | growth (HOP-62 NSCLC) | growth (NCI-H460 lung) | growth (HOP-92 NSCLC) | growth (NCI-H522 lung) | growth (A549/ATCC NSCLC) | growth (786-0 renal) | growth (COLO 205 colon) | growth (DU-145 prostate) | growth (K-562 leukemia) | growth (MALME-3M melanoma) | growth (MDA-MB-231 breast) | growth (RXF 393 renal) | growth (SF-268 CNS) | growth (SF-295 CNS) | growth (SF-539 CNS) | growth (UACC-257 melanoma) | growth (M14 melanoma) |
| --- | --- | --- | --- | --- | --- | --- | --- | --- | --- | --- | --- | --- | --- | --- | --- | --- | --- | --- | --- | --- |
| O=Nc1c(O)c(Cl)cc2ccccc12 | 92.3% | 78.9% | 102% | 75.1% | 90.3% | 112% | 50.1% | 93% | 105% | 70.9% | 101% | 54.3% | 90.8% | 74.3% | 67.4% | 82.5% | 111% | 89.2% | 75.8% | 85.7% |
| N#Cc1c(-c2ccc(Cl)cc2)nc(N/N=C/c2cccc(Br)c2)nc1N1CCOCC1 | 98.3% | 92.3% | 90.6% | 90.9% | 87% | 71.2% | 91.1% | 80.4% | 61.8% | 44% | 59.3% | 12.6% | 133% | 103% | 56.2% | 89.2% | 91.5% | 78.8% | 71.6% | 62.4% |
| O=C1c2ccccc2C(=O)c2c(N=Nc3[nH]c(=S)[nH]c3O)cccc21 | 41.7% | 28.3% | 40.1% | 25% | 7.32% (active) | 19.8% | -6.34% (active) | 24.3% | 22.6% | 19% | 16.3% | 9.57% (active) | 45.4% | 40.3% | -22.4% (active) | 32.1% | 7.45% (active) | -32.3% (active) | 56.9% | -15.8% (active) |
| O=C(NCCN1CCOCC1)Nc1ccc(-c2cc3c(Nc4ccc(Oc5cccc(C(F)(F)F)c5)c(Cl)c4)ncnc3s2)cc1 | 27.4% | 26.3% | 18.7% | -26% (active) | -39.8% (active) | 16.4% | 27.3% | 4.01% (active) | -43% (active) | -56.7% (active) | 44.7% | -29.5% (active) | -57.5% (active) | 12% | -19.5% (active) | 29.3% | -58.5% (active) | -13.5% (active) | 26.4% | -50.5% (active) |
| Nc1ccn(-c2ccc(Br)cc2)c(=O)n1 | 88.8% | 128% | 120% | 102% | 105% | 74.6% | 88.5% | 107% | 102% | 198% | 101% | 76.2% | 124% | 104% | 137% | 109% | 79.3% | 94.1% | 127% | 104% |
| Cc1cc(C)nc(SC2=C(Nc3cc(Cl)ccc3O)C(=O)N(Cc3ccccc3)C2=O)n1 | 91.4% [30 µM] | 85.1% [30 µM] | -32% [30 µM] (active) | 102% [30 µM] | 97.4% [30 µM] | 42.9% [30 µM] | 58.6% [30 µM] | 46.6% [30 µM] | 83.4% [30 µM] | 112% [30 µM] | 95.8% [30 µM] | 58.5% [30 µM] | -56.7% [30 µM] (active) | 64.5% [30 µM] | 58.7% [30 µM] | 93.8% [30 µM] | 112% [30 µM] | 118% [30 µM] | 83.5% [30 µM] | 95.2% [30 µM] |
| CCCOc1cc2ccccc2cc1C(=O)Nc1nc(N)c2c(ccc3nccc32)[nH]1 | -55.1% (active) | -56.6% (active) | -35.1% (active) | -68.8% (active) | -75.8% (active) | -71.2% (active) | -59.6% (active) | -70.3% (active) | -71.9% (active) | -78.3% (active) | -65.8% (active) | -28.9% (active) | -76.1% (active) | -67.1% (active) | -77.1% (active) | -68.6% (active) | -76.6% (active) | -77.7% (active) | -77.6% (active) | -69.8% (active) |
| O=c1cc(CSc2nnc(-c3ccc(F)cc3)o2)c2ccc3ccccc3c2o1 | 84.3% | 81.1% | 100% | 75.4% | 101% | 92.2% | 83.8% | 85.5% | 104% | 117% | 107% | 93.9% | 107% | 87.2% | 107% | 96.4% | 89.5% | 98.1% | 103% | 103% |
